What was measured:
Assay in all cases: DAPPL (digital affinity profiling via proximity ligation, sequencing); 10 mM Tris-HCl pH 7.5, 50 mM NaCl, 1 mM DTT, 4% glycerol, room temperature, 30 min; GST-TFs on glutathione beads, 16-mer random dsDNA library, 0.1% formaldehyde crosslink after washing; high values mean tight binding
[1] = target: T1, FEV (Homo sapiens, UniProt Q99581 1-238); details: protein: recombinant; tags: N-terminal GST; dsDNA, one strand shown
T1 sequence: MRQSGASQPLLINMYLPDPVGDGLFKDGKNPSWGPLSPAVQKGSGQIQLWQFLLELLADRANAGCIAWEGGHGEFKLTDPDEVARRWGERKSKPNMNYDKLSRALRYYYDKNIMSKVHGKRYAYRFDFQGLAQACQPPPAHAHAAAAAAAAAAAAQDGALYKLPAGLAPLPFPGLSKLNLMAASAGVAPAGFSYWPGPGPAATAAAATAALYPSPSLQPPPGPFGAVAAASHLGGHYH
Method in brief: (§1)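 Binding signal is each hexamer's read frequency for a factor divided by its frequency in the tag-only sample. The factors were GST-fused human transcription factors from yeast, captured on glutathione beads, DNA-barcoded and pooled with that sample. Pools were incubated with 200 nmole of a random double-stranded 16-mer DNA library in Tris/NaCl/DTT/glycerol buffer at room temperature for 30 min, then washed, crosslinked with 0.1% formaldehyde, proximity-ligated with BsaI/T4 ligase (1 h, 37 °C), PCR-amplified and sequenced on an Illumina NextSeq500.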

[2] = target: ETV5 (Homo sapiens, UniProt P41161 1-510); details: protein: recombinant; tags: N-terminal GST; dsDNA, one strand shown
Method in brief: as §1

[3] = target: HSF1 (Homo sapiens, UniProt Q00613 1-529); details: protein: recombinant; tags: N-terminal GST; chain copies: 3; dsDNA, one strand shown
Method in brief: as §1

[4] = target: T2, SPIC (Homo sapiens, UniProt Q8N5J4 1-248); details: protein: recombinant; tags: N-terminal GST; dsDNA, one strand shown
T2 sequence: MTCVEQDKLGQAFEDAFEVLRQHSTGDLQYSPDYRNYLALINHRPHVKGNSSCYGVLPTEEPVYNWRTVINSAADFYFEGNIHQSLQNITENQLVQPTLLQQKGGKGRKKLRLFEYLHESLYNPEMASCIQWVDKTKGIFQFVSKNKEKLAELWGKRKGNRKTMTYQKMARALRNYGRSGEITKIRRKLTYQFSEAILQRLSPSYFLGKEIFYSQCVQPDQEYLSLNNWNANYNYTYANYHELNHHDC
Method in brief: as §1

[5] = target: ELF4 (Homo sapiens, UniProt Q99607 1-663); details: protein: recombinant; tags: N-terminal GST; dsDNA, one strand shown
Method in brief: as §1

[6] = target: T3, ELK4 (Homo sapiens, UniProt P28324-2 1-405); details: protein: recombinant; tags: N-terminal GST; dsDNA, one strand shown
T3 sequence: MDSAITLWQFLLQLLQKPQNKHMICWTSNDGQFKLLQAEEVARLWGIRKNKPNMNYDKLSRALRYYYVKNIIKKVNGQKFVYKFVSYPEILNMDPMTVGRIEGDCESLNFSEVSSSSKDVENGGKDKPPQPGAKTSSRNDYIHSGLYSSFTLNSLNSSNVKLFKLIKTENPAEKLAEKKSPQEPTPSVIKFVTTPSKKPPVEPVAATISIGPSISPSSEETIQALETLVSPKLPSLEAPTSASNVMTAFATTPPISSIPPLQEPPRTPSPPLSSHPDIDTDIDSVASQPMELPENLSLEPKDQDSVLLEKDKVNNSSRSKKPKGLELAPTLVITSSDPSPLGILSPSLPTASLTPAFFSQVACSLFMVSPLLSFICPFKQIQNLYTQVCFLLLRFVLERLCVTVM
Method in brief: as §1

[7] = target: T4, ETV2 (Homo sapiens, UniProt O00321 1-342); details: protein: recombinant; tags: N-terminal GST; dsDNA, one strand shown
T4 sequence: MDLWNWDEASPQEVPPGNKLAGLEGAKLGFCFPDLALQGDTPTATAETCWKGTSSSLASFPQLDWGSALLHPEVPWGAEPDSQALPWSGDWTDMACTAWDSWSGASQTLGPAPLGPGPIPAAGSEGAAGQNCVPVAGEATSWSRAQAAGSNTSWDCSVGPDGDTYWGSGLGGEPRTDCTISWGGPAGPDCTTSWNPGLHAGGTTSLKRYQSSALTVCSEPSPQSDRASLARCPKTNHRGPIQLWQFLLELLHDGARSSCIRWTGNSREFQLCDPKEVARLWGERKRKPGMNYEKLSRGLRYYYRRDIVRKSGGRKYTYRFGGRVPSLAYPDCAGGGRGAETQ
Method in brief: as §1

[8] = target: T5, ELF3 (Homo sapiens, UniProt P78545 1-371); details: protein: recombinant; tags: N-terminal GST; dsDNA, one strand shown
T5 sequence: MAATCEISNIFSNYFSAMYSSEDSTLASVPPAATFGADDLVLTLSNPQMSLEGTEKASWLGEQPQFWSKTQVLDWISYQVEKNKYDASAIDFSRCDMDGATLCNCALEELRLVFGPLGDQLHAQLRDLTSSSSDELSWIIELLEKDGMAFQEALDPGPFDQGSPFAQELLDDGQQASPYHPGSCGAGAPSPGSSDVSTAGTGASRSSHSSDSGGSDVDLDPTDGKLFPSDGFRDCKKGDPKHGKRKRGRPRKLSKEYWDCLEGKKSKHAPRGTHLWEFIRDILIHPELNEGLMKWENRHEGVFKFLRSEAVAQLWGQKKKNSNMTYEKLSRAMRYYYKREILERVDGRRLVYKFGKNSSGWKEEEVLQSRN
Method in brief: as §1

[9] = target: CRX (Homo sapiens, UniProt O43186 1-299); details: protein: recombinant; tags: N-terminal GST; dsDNA, one strand shown
Method in brief: as §1

[10] = target: ETV1 (Homo sapiens, UniProt P50549 1-477); details: protein: recombinant; tags: N-terminal GST; dsDNA, one strand shown
Method in brief: as §1

[11] = target: T6, ERF (Homo sapiens, UniProt P50548 1-548); details: protein: recombinant; tags: N-terminal GST; dsDNA, one strand shown
T6 sequence: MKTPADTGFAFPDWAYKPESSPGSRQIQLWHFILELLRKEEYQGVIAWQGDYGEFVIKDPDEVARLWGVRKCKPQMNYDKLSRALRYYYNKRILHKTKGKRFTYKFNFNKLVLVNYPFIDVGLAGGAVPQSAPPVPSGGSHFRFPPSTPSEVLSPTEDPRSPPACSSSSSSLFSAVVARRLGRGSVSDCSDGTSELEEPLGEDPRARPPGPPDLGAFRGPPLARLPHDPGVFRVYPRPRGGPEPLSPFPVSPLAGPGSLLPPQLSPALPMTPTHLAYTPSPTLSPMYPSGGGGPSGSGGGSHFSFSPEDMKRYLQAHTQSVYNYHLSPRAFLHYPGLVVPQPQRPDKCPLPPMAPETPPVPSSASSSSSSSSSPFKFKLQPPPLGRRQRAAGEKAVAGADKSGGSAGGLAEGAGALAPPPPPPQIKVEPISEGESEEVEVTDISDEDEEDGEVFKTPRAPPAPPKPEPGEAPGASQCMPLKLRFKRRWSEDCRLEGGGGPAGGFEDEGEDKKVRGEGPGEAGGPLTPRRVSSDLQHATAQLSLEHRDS
Method in brief: as §1

[12] = target: T7, ETV3L (Homo sapiens, UniProt Q6ZN32 1-361); details: protein: recombinant; tags: N-terminal GST; dsDNA, one strand shown
T7 sequence: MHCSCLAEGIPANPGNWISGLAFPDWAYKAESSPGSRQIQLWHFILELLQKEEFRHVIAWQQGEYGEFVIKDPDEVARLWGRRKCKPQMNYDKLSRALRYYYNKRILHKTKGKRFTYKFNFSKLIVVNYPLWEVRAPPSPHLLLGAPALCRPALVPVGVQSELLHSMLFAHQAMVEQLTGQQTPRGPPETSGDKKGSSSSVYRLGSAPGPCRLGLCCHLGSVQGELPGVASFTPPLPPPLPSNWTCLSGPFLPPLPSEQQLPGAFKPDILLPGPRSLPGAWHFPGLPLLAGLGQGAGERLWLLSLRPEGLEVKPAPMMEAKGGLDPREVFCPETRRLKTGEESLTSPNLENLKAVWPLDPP
Method in brief: as §1

[13] = target: T8, ETS2 (Homo sapiens, UniProt P15036 1-469); details: protein: recombinant; tags: N-terminal GST; dsDNA, one strand shown
T8 sequence: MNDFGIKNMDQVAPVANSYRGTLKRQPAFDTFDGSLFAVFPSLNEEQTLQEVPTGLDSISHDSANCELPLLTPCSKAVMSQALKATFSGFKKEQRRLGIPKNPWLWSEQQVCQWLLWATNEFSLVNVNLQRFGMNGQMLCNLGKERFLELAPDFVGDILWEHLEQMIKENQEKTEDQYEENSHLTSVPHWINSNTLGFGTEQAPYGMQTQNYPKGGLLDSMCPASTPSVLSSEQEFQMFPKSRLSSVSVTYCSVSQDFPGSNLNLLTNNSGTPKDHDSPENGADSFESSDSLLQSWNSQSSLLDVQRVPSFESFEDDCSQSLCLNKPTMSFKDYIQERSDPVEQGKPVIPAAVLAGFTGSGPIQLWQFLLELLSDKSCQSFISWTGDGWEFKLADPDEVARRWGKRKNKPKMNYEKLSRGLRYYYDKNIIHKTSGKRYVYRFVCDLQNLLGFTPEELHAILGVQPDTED
Method in brief: as §1

[14] = target: T9, SPDEF (Homo sapiens, UniProt O95238 1-335); details: protein: recombinant; tags: N-terminal GST; dsDNA, one strand shown
T9 sequence: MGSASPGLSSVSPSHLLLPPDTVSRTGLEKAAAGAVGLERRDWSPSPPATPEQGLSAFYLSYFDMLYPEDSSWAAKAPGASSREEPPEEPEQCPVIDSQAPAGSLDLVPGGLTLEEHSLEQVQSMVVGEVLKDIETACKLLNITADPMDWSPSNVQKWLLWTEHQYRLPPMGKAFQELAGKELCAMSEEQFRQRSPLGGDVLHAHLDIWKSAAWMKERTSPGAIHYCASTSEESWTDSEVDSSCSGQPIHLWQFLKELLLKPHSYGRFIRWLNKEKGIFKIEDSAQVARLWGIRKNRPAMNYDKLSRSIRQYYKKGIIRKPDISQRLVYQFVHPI
Method in brief: as §1

[15] = target: T10, ETV7 (Homo sapiens, UniProt Q9Y603 1-341); details: protein: recombinant; tags: N-terminal GST; dsDNA, one strand shown
T10 sequence: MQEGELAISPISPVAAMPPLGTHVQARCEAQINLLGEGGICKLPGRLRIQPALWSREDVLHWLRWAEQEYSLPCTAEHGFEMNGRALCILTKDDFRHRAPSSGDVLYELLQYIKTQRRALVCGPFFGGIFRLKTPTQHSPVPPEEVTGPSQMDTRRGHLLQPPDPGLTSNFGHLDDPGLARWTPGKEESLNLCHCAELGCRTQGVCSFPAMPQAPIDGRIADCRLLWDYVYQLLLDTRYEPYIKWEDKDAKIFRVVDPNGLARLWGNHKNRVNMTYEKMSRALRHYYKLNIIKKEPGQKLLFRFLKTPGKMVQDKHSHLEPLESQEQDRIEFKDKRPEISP
Method in brief: as §1

[16] = target: T11, ELF5 (Homo sapiens, UniProt Q9UKW6-2 1-255); details: protein: recombinant; tags: N-terminal GST; dsDNA, one strand shown
T11 sequence: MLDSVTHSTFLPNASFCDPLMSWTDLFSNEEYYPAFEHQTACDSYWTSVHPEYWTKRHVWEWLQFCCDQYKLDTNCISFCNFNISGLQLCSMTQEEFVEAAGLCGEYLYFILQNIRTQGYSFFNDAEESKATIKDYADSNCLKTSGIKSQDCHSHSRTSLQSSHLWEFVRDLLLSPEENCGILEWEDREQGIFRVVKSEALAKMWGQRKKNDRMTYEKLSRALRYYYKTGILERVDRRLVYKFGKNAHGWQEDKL
Method in brief: as §1

[17] = target: T12, ETV3 (Homo sapiens, UniProt P41162-2 1-143); details: protein: recombinant; tags: N-terminal GST; dsDNA, one strand shown
T12 sequence: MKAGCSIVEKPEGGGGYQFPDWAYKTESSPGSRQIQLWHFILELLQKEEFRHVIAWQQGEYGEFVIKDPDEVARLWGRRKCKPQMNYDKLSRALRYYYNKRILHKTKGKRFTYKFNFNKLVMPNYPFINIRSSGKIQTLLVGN
Method in brief: as §1

[18] = target: ETV6 (Homo sapiens, UniProt P41212 1-452); details: protein: recombinant; tags: N-terminal GST; dsDNA, one strand shown
Method in brief: as §1

Sequence of ETV6 (P41212 whole entry): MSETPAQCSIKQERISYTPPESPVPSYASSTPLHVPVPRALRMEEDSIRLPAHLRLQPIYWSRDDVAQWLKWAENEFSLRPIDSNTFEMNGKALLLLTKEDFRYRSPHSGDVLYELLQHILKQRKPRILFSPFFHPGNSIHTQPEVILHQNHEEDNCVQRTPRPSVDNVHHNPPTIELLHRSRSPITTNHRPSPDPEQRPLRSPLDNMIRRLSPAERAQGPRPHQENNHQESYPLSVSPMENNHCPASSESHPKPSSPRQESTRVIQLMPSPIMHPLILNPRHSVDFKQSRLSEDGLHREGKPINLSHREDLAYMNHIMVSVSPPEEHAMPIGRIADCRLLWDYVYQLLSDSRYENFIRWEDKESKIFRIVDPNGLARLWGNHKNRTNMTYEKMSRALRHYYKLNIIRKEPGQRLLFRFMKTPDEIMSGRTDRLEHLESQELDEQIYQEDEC
Sequence of ETV5 (P41161 whole entry): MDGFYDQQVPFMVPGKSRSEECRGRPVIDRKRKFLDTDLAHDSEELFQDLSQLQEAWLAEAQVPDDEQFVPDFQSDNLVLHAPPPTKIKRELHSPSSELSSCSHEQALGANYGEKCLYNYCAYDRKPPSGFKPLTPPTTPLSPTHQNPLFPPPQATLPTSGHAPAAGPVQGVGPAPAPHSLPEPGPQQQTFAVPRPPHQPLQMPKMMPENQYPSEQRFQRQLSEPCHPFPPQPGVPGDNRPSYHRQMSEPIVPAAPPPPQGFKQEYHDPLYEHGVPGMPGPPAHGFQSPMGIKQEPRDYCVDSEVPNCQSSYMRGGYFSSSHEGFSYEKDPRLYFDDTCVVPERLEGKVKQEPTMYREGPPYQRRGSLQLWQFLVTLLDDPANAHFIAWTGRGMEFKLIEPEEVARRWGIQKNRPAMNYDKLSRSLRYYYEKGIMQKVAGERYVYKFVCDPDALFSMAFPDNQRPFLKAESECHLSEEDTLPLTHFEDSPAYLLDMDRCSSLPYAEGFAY
Sequence of CRX (O43186 whole entry): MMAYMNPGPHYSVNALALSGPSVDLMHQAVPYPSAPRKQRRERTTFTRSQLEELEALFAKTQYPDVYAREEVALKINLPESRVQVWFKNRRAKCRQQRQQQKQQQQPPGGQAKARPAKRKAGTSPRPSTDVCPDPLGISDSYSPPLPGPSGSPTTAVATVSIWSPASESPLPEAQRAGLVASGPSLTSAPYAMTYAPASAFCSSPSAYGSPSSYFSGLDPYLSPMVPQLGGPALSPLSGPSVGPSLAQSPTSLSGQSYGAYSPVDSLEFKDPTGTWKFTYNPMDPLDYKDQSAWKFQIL
Sequence of ELF4 (Q99607 whole entry): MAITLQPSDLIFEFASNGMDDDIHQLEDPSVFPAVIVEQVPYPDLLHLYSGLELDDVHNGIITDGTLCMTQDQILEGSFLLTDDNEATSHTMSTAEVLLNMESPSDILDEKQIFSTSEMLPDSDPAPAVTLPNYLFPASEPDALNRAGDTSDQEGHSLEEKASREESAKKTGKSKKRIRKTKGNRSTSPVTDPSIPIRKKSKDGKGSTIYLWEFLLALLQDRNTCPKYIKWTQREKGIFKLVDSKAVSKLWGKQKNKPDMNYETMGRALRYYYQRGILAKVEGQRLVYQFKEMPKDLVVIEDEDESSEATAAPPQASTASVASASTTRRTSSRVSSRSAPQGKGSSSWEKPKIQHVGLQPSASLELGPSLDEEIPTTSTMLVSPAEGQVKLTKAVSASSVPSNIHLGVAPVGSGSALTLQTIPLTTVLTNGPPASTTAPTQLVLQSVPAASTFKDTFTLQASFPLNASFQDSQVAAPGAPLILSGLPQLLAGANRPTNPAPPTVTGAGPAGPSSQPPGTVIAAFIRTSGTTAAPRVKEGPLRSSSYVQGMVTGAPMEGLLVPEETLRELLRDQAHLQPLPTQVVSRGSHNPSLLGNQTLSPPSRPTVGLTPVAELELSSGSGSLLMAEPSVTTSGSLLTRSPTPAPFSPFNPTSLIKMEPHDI
Sequence of ETV1 (P50549 whole entry): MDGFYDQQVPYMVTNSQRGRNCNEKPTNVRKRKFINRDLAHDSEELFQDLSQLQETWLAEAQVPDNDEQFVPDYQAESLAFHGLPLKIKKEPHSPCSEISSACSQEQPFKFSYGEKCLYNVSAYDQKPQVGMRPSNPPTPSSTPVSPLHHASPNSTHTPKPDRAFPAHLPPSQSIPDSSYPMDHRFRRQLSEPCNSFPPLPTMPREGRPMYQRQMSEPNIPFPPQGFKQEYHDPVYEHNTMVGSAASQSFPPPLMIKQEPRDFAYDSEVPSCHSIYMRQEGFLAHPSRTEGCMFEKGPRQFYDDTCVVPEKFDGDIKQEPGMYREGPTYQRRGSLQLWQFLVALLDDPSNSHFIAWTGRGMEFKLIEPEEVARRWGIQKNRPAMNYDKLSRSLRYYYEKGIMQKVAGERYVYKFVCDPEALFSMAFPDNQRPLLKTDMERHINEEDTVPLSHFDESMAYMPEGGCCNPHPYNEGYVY
Sequence of HSF1 (Q00613 whole entry): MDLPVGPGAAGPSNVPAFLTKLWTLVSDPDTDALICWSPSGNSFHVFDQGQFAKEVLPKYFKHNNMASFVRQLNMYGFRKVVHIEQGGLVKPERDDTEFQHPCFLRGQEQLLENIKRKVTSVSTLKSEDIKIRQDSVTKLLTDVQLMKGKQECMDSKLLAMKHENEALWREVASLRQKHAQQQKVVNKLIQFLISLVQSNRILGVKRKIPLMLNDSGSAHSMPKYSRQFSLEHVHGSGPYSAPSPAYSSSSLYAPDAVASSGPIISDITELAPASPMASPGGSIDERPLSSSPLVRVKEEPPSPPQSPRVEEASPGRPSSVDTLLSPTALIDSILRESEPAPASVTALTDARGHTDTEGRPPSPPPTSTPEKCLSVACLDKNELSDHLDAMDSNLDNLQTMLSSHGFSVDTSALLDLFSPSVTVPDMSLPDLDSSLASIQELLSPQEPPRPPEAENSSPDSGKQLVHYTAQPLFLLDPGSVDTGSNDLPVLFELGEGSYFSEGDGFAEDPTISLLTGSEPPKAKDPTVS

AAAAAC
binding signal [1]: 1.28 fold enrichment (6-mer frequency, TF over GST control) | binding signal [2]: 1.26 fold enrichment (6-mer frequency, TF over GST control) | binding signal [3]: 1.19 fold enrichment (6-mer frequency, TF over GST control) | binding signal [4]: 1.27 fold enrichment (6-mer frequency, TF over GST control) | binding signal [5]: 1.31 fold enrichment (6-mer frequency, TF over GST control) | binding signal [6]: 1.14 fold enrichment (6-mer frequency, TF over GST control) | binding signal [7]: 1.32 fold enrichment (6-mer frequency, TF over GST control) | binding signal [8]: 1.3 fold enrichment (6-mer frequency, TF over GST control) | binding signal [9]: 1.16 fold enrichment (6-mer frequency, TF over GST control) | binding signal [10]: 1.27 fold enrichment (6-mer frequency, TF over GST control) | binding signal [11]: 1.22 fold enrichment (6-mer frequency, TF over GST control) | binding signal [12]: 1.25 fold enrichment (6-mer frequency, TF over GST control) | binding signal [13]: 1.29 fold enrichment (6-mer frequency, TF over GST control) | binding signal [14]: 1.23 fold enrichment (6-mer frequency, TF over GST control) | binding signal [15]: 1.29 fold enrichment (6-mer frequency, TF over GST control) | binding signal [16]: 1.3 fold enrichment (6-mer frequency, TF over GST control) | binding signal [17]: 1.2 fold enrichment (6-mer frequency, TF over GST control) | binding signal [18]: 1.26 fold enrichment (6-mer frequency, TF over GST control)

Source: publication PMC7862700, “An all-to-all approach to the identification of sequence-specific readers for epigenetic DNA modifications on cytosine”
